How the values were obtained:
Type in all cases: functional
Plasmodium falciparum [1] = assay: GSK_TCMDC: Inhibition of Plasmodium falciparum 3D7 in whole red blood cells, using parasite LDH activity as an index of growth. Test compounds present at 2uM
Plasmodium falciparum [2] = assay: GSK_TCMDC: Inhibition of Plasmodium falciparum Dd2 in whole red blood cells, using parasite LDH activity as an index of growth. Test compounds present at 2uM
HepG2 = assay: GSK_TCMDC: Percent inhibition of human HepG2 cell line. Test compounds present at 10uM.

| Structure (SMILES) | Inhibition (Plasmodium falciparum [1]) [%] | Inhibition (Plasmodium falciparum [2]) [%] | Inhibition (HepG2) [%] |
| --- | --- | --- | --- |
| Cc1cc(N/N=C/c2cccc([N+](=O)[O-])c2)c2ccc(F)cc2n1 | 100 | 98 | 0 |
| CC(C)(CNC(=O)C1CCN(Cc2ccoc2)CC1)c1nc(-c2ccc(Cl)c(O)c2)c(-c2ccncc2)[nH]1.Cl | 93 | 66 | 0 |
| O=C(NCCCN1CCCCC1)c1cccc(Nc2nccc(Nc3ccc(Oc4ccccc4)cc3)n2)c1 | 96 | 12 | 47 |
| O=C(NC1CCCCC1)c1csc(C2CCCN(C(=O)c3ccc(O)c(-c4cccc(C(F)(F)F)c4)c3)C2)n1 (stereo not given) | 96 | 85 | 8 |
| COc1cccc(NC(=O)Nc2cc(C)nc3ccccc23)c1 | 100 | 48 | 2 |
| CCCN(Cc1nnc(-c2ccco2)o1)C(=O)C1CCCN(C(=O)c2ccc(Cl)cc2)C1 (stereo not given) | 96 | 96 | 0 |
| O=C(Nc1ccc(F)c(F)c1)c1ccc(CN2CCCN(Cc3cccc(O)c3)CC2)cc1.O=C(O)C(F)(F)F | 92 | 57 | 43 |
| COc1ccc(NC(=O)C2c3ccccc3C(=O)N(C3CCCC3)C2c2cccs2)cc1 (stereo not given) | 93 | 75 | 0 |
| CCc1ccc(-c2nc3cc(NC(=O)c4ccc([N+](=O)[O-])o4)ccc3o2)cc1 | 97 | 80 | 4 |
| Cc1cccc2nc(-c3cccc(-c4ccc(NC(=O)Nc5ccc6c(c5)OCO6)cc4)c3)[nH]c12 | 100 | 86 | 80 |
| CC(Cc1ccc(NC(=O)c2ccc(CNCc3ccccc3)cc2)cc1)N(CCc1cccc(Cl)c1)C(=O)OC(C)(C)C (stereo not given) | 95 | 2 | 16 |
| Cc1cccc2c1NC(=O)/C2=N/NC(=S)N(C)C | 96 | 59 | 48 |
| CCCc1cc(Cc2cnc(N)nc2N)cc(OC)c1OC | 87 | 4 | 2 |
| O=C1NC(C(=O)Nc2ccccc2)C(c2ccccc2)S1 (stereo not given) | 95 | 99 | 0 |
| CC(C)C[C@@H](NC(=O)OC(C)(C)C)C(=O)Nc1ccc(Cc2ccc(NC(=O)[C@@H](CC(C)C)NC(=O)OC(C)(C)C)cc2)cc1 | 96 | 96 | 8 |
| O=C(Nc1ccc(Oc2ccccc2)cc1)N[C@H]1CCN(Cc2ccc(OCCCN3CCCCC3)cc2)C1 | 100 | 6 | 13 |
| Cl.O=S(=O)(Nc1ccc2nccc(N3CCNCC3)c2c1)c1ccc2c(Cl)cccc2c1 | 100 | 2 | 11 |
| N=C(N)NN=Cc1ccccc1OCc1ccccc1Cl | 100 | 30 | 14 |

| Structure (SMILES) | Inhibition (Plasmodium falciparum [1]) [%] | Inhibition (Plasmodium falciparum [2]) [%] | Inhibition (HepG2) [%] |
| --- | --- | --- | --- |
| O=C(/C=C/c1c[nH]c2ccccc12)NCCCCCN1CCC(c2c[nH]c3ccccc23)CC1 | 96 | 0 | 20 |
| O=C(Nc1ccccc1Cl)c1cc2ccccc2cc1O | 94 | 72 | 2 |
| COc1cccc(C(=O)Nc2sc3c(c2C(N)=O)CCCC3)c1OC | 99 | 8 | 6 |
| CC(C)CC(=O)NC1CCN(Cc2c(-c3cccs3)nc3ccccc3c2C(=O)N[C@@H](C)C2CCCCC2)CC1 | 96 | 97 | 0 |
| c1cc(CNc2ncc(-c3ccsc3)c(-c3nccs3)n2)ccn1 | 89 | 81 | 18 |
| COc1ccc2nc3cc(Cl)ccc3c(NCCCN3CCNCC3)c2c1.Cl | 100 | 74 | 18 |
| COc1cc(NC(=O)Nc2cccc3ccccc23)c(OC)cc1Cl | 97 | 71 | 0 |
| O=C(Nc1ccc(Cl)c(C(F)(F)F)c1)c1ccc(Cl)c([N+](=O)[O-])c1 | 87 | 18 | 20 |
| CC1=C(C(=O)OC(C)C)C(c2ccccc2Cl)C2=C(CC(c3ccccc3)CC2=O)N1 (stereo not given) | 93 | 84 | 15 |
| Cl.Nc1nc(N)c2c(ccc3c2cnn3S(=O)(=O)N2CCCC2)n1 | 93 | 3 | 70 |
| CCc1ccccc1N1CCN(CCCC(=O)c2ccc(NC(=O)c3ccc(Cl)cc3)cc2)CC1 | 90 | 4 | 17 |
| CCOC(=O)c1cc(C(=O)NCCCCN2CCC(c3ccc4c(c3OC)CCCC4)CC2)ccc1-c1ccc(C(F)(F)F)cc1 | 100 | 60 | 100 |
| CCN(CC)CCN(Cc1ccc(-c2ccc(C(F)(F)F)cc2)cc1)C(=O)Cn1c(CCc2cccc(F)c2F)cc(=O)c(C)c1C.O=C(O)C(O)C(O)C(=O)O | 97 | 87 | 35 |
| Cc1[nH]c(C)c(-c2ccc(OCCn3cnc(Cl)c3Cl)cc2)c(=O)c1Br | 95 | 35 | 2 |
| FC(F)(F)c1cccc(CNCCCCCNCc2ccc(Cl)cc2)c1 | 91 | 15 | 13 |
| NS(=O)(=O)c1ccc(CNc2ccc3ncc(-c4ccc(OC(F)(F)F)cc4)n3n2)cc1 | 97 | 99 | 10 |
| O=C(Nc1cccc(CN2CCCN(Cc3ccc(O)cc3)CC2)c1)c1cccc(Cl)c1.O=C(O)C(F)(F)F | 96 | 41 | 10 |

Source: ChEMBL document CHEMBL1157539, “Thousands of chemical starting points for antimalarial lead identification” (Nature, 2010)
